High-throughput results as filed in PubChem.
Shown are actives, neighbours in structure and some others; about 11% of the full set was active somewhere.
HP1b binding inh – inhibitors of HP1-beta chromodomain binding to methylated histone tails | 390,000 compounds, 0.56% hits | AlphaScreen HP1-beta / biotin-H3K9me3 peptide binding | P83916 | Potency, µM (doses to about 114 µM), most hits filed as inhibitors; note: nearly all actives have a fitted effect of over 70% in size
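Compound inhibition of the preformed complex between 50 nM HP1-beta and 50 nM biotinylated H3K9me3 peptide was read by AlphaScreen. Buffer was PBS pH 7.4 with 0.01% Tween-20. Incubations ran 30 min at room temperature, with 10 ug/mL donor/acceptor beads.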
G9a block – G9a (human) methyltransferase inhibition; Q96KQ7; AID 504332; G9a H3K9 monomethylation, AlphaScreen, 2 h; 350,000 compounds, 8.8% hits; Potency, µM (titrated, usually from 102 µM), most hits filed as inhibitors; note: nearly all actives have a fitted effect of over 75% in size
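Compounds were preincubated with 20 nM G9a for 15 min, after which biotinylated H3K9 peptide (500 nM) and SAM (20 uM) started a 2 h room-temperature reaction. Monomethylated product was quantified by antibody-based AlphaScreen chemiluminescence.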
JMJD2A Tudor inh – blocks the human JMJD2A Tudor domain. AlphaScreen JMJD2A-Tudor / H3K4me3 peptide binding. Potency, µM (titrated, usually from 114 µM), hits mostly inhibitors. 390,000 compounds, 4.4% hits. AID 504339; note: nearly all actives have a fitted effect of over 50% in size
BAZ2B block – BAZ2B (human) inhibition; Q9UIF8; AlphaScreen BAZ2B-H3K14Ac peptide displacement; Potency, µM (titrated, usually from 114 µM), actives largely listed as inhibitors; 360,000 compounds, 4.4% hits; AID 504333; note: nearly all actives have a fitted effect of over 60% in size
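BAZ2B 50 nM plus b-H3(5-23)K14Ac 50 nM, PBS pH 7.4/0.01% Tween-20, 30 min RT; compound added (max 110 uM), 30 min RT; streptavidin donor/Ni-chelate acceptor beads 10 ug/mL final, 20 min dark; AlphaScreen read.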
L3MBTL1 block – inhibitors of human L3MBTL1 | Q9Y468 | AlphaScreen L3MBTL1–H3K9me1 peptide binding | Potency, µM (series often up to 57.1 µM), most hits filed as inhibitors | 230,000 compounds, 0.66% hits; note: nearly all actives have a fitted effect of over 60% in size
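Read-out is AlphaScreen signal from streptavidin donor and nickel chelate acceptor beads (10 ug/mL final each) bridging L3MBTL1 (50 nM) and biotinylated K9-monomethylated H3(1-15) peptide (75 nM), after 30 min compound exposure at room temperature.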
Numbers stand for hits; [ ] = dose if it differs, or a comment. Calls come from the whole dose curve; as a rule, active = well fitted inhibition curve with a large enough effect; inconclusive = small, poorly fitted or top-dose-only effect; inactive = no such curve, though single readings can be large or run the other way.

`CC(=O)c1c(C)[nH]c(-c2ccccc2)nc1=S` gave HP1b binding inh inactive, G9a block 3.55µM, JMJD2A Tudor inh inactive, BAZ2B block inactive and L3MBTL1 block inactive.
For COc1ccc(CCNC(=O)CCc2cn(Cc3ccc(F)cc3)c3ccccc23)cc1OC the results were HP1b binding inh inactive, G9a block inactive, JMJD2A Tudor inh inactive and BAZ2B block inconclusive.
Screening O=[N+]([O-])c1cc(S(=O)(=O)O)cc([N+](=O)[O-])c1NN(c1ccccc1)c1ccccc1 returned HP1b binding inh inactive, G9a block 50µM, JMJD2A Tudor inh inconclusive and BAZ2B block inactive.
`Cc1[nH]n(-c2ccc(Br)cc2)c(=O)c1/C=N/NC(=O)c1ccccc1` gave HP1b binding inh inactive, G9a block inconclusive, JMJD2A Tudor inh 79µM, BAZ2B block 32µM and L3MBTL1 block inactive.
For Cc1cc(C)cc(NC(=O)Cn2c(C(F)(F)F)nc3ccccc32)c1 the results were HP1b binding inh inactive, G9a block inactive, JMJD2A Tudor inh inactive and BAZ2B block inactive.
For COc1ccc(/C=C2\CCCC(C(=O)C(F)(F)F)=C2O)cc1 the results were HP1b binding inh inactive, G9a block 8.91µM, JMJD2A Tudor inh inactive and BAZ2B block inactive.
`O=C(NC(=S)Nc1cccc(S(=O)(=O)NC2=NCCC2)c1)c1cc(-c2ccco2)nc2ccccc12` gave HP1b binding inh inconclusive, G9a block 40µM, JMJD2A Tudor inh inactive, BAZ2B block inconclusive and L3MBTL1 block inconclusive.
Screening O=C(c1cccnc1)N1CCN(Cc2cccc(F)c2)CC1 returned HP1b binding inh 44.7µM, G9a block 3.16µM, JMJD2A Tudor inh 1.58µM and BAZ2B block 31.6µM.
O=C(O)CNC(=O)CC1S/C(=N/N=C/c2ccccc2O)NC1=O (stereo unspecified) was read as HP1b binding inh inactive, G9a block inactive, JMJD2A Tudor inh inconclusive and BAZ2B block 50µM.
`COC(=O)CSc1nc(-c2cccs2)ccc1C#N` gave HP1b binding inh inactive, G9a block 31.6µM, JMJD2A Tudor inh inactive, BAZ2B block inactive and L3MBTL1 block inactive.
For O=C1c2oc3ccccc3c(=O)c2C(c2cccnc2)N1CCCN1CCOCC1 (stereo unspecified) the results were HP1b binding inh inactive, G9a block inactive, JMJD2A Tudor inh inactive, BAZ2B block inactive and L3MBTL1 block inactive.
CCOc1ccccc1NC(=O)c1cc2c(=O)[nH]c3ccccc3c2s1 was read as HP1b binding inh inactive, G9a block inactive and JMJD2A Tudor inh inactive.
For O=C(NC(=S)Nc1ccccc1[N+](=O)[O-])c1cncc(Br)c1 the results were HP1b binding inh inactive, G9a block 45µM, JMJD2A Tudor inh inactive, BAZ2B block inactive and L3MBTL1 block inactive.
O=C(Nc1nnc(C2=COCCO2)o1)c1ccc(S(=O)(=O)N2CCOCC2)cc1 was read as HP1b binding inh inactive, G9a block 50.1µM and JMJD2A Tudor inh 79.4µM.
For CN(C)CCCOC(=O)COc1ccc(Br)cc1 the results were HP1b binding inh inactive, G9a block inactive, JMJD2A Tudor inh inactive, BAZ2B block inactive and L3MBTL1 block inactive.
For CCN1CCN(c2cc3c(cc2F)c(=O)c(S(=O)(=O)c2ccc(OC)cc2)cn3CC)CC1 the results were HP1b binding inh inactive, G9a block inactive, JMJD2A Tudor inh inactive and BAZ2B block inactive.
`Nc1ccccc1Sc1nc2ccccc2[nH]1` gave HP1b binding inh inconclusive, G9a block 7.08µM, JMJD2A Tudor inh 28.2µM, BAZ2B block 39.8µM and L3MBTL1 block inconclusive.
`Cc1ccc(SCc2cn3c(C)csc3n2)cc1` gave HP1b binding inh inactive, G9a block inconclusive, JMJD2A Tudor inh inactive and BAZ2B block 56.2µM.
`CCOc1ccc(-c2cc(NC(=O)Nc3ccccc3Cl)c(C(=O)OC)s2)cc1` gave HP1b binding inh inactive, G9a block inactive, JMJD2A Tudor inh inactive and BAZ2B block inactive.
`COc1ccc(N2CCN(c3ccnc4cc(Cl)ccc34)CC2)cc1` gave HP1b binding inh 40µM, G9a block 32µM, JMJD2A Tudor inh 35µM and BAZ2B block 40µM.
CC1(C)Cc2c(c(N3CCCC3)[nH]c(=S)c2C#N)CO1 was read as G9a block inconclusive and BAZ2B block inactive.
CCN(C(=S)NC(=O)Cc1ccc(OC)cc1)c1ccccc1 was read as HP1b binding inh inactive and JMJD2A Tudor inh inactive.
`Oc1ccc(N2CCN(c3ccnc4cc(Cl)ccc34)CC2)cc1` gave HP1b binding inh inconclusive, G9a block 8.9µM, JMJD2A Tudor inh 56µM and BAZ2B block inconclusive.
Screening O=C(O)c1cc(O)ccc1N=Nc1ccccc1 returned HP1b binding inh inactive, G9a block inactive[12.7 µM], JMJD2A Tudor inh inactive and BAZ2B block inactive.
For Cc1csc2nc(COC(=O)c3cccc(NC(=O)COc4ccccc4Cl)c3)cc(=O)n12 the results were HP1b binding inh inactive, G9a block inactive[12.7 µM], JMJD2A Tudor inh inactive and BAZ2B block inactive.
Screening c1ccc(C2Oc3ccccc3C3CC(c4cccs4)=NN32)cc1 (stereo unspecified) returned HP1b binding inh inactive, G9a block inactive, JMJD2A Tudor inh inactive, BAZ2B block inactive and L3MBTL1 block inactive.
COc1ccccc1OCC(=O)NCCCn1ccnc1 was read as HP1b binding inh inactive, G9a block inactive, JMJD2A Tudor inh inactive, BAZ2B block 79.4µM and L3MBTL1 block inconclusive.
For O=C(Nc1ccccc1C(=O)O)c1cncc(Br)c1 the results were HP1b binding inh inactive, G9a block 4.5µM, JMJD2A Tudor inh inconclusive and BAZ2B block inconclusive.
For O=C(O)C1Nc2c(cccc2C(F)(F)F)C2C=CCC12 (stereo unspecified) the results were G9a block 2.5µM and BAZ2B block 40µM.
`CC(=O)N1CCC(=NNc2ccc(S(N)(=O)=O)cc2[N+](=O)[O-])CC1` gave HP1b binding inh inactive, G9a block inactive, JMJD2A Tudor inh inactive, BAZ2B block inactive and L3MBTL1 block inactive.
O=C(CN1C(=O)S/C(=C\c2cc(Cl)c(O)c(Cl)c2)C1=O)Nc1ccccc1 was read as HP1b binding inh inactive, JMJD2A Tudor inh inconclusive, BAZ2B block 45µM and L3MBTL1 block inactive.
Cc1ccc2cc(C(c3nnnn3Cc3ccccc3)N3CCc4ccccc43)c(=O)[nH]c2c1C (stereo unspecified) was read as HP1b binding inh inactive, G9a block 20µM, JMJD2A Tudor inh inactive and BAZ2B block inactive.
COc1cccc(Sc2nc(N(C)C)ncc2S(=O)(=O)c2ccc(Cl)cc2)c1 was read as HP1b binding inh inactive and JMJD2A Tudor inh inactive.
Screening N#Cc1nc(N)nc(N2CCCCC2)n1 returned HP1b binding inh inactive and JMJD2A Tudor inh inactive.
`CCN(Cc1ccccc1)Cc1c(O)ccc2c(=O)c(-c3ccccc3Cl)c(C(F)(F)F)oc12` gave HP1b binding inh inactive, G9a block inactive, JMJD2A Tudor inh inactive and BAZ2B block inactive.
